Laboratory results as given in PubChem BioAssay.
Activity calls are given as the source filed them.

Tests used:
Albumin (Bos taurus) = Albumin (Bos taurus) (UniProt P02769); assay: compounds binding labelled BSA control protein – biochemical, small-molecule microarray, Alexa647 label, 635/667 nm fluorescence, artefact control for SMM control protein annotation, profiling panel (AID 1118); details: BSA-A647 binding, fluorescence 635 nm, higher = more signal;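 further: score merges 667 nm emission intensity and signal-to-noise per printed compound spot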
[1] = probe aXIP binding to arrayed compounds – biochemical, NeuroSMM set, 635/667 nm fluorescence, primary screen (AID 1119); details: small-molecule microarray, higher = more signal, called active from +8 up or from −8 down;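 further: probe is the protein aXip251-270 applied at 1 µg/mL to compound-printed slides; binding of probe to printed compounds measured as 667 nm fluorescence plus signal to noise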
[2] = probe aNOTCH3 binding on compound microarray – biochemical, small-molecule microarray, 635/667 nm fluorescence, primary screen (AID 1120); details: higher = more signal;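 further: probe is a biotin-tagged antibody raised against NOTCH3 rather than NOTCH3 protein; score merges spot fluorescence near 667 nm with spot signal to noise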
[3] = probe aNOTCH2 binding on compound microarray – biochemical, small-molecule microarray, 635/667 nm fluorescence, primary screen (AID 1121); details: higher = more signal;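 further: score merges feature fluorescence read at 667 nm with its signal to noise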
[4] = target: Carbonic anhydrase 2 (Homo sapiens) (UniProt P00918); assay: compounds binding carbonic anhydrase 2 – biochemical, small-molecule microarray, Alexa647-labelled CAII, profiling panel (AID 1122); details: CAII-A647 binding fluorescence, higher = more signal
[5] = COS7 lysate on small-molecule microarray, probe aHis, 635 nm (AID 1123); details: COS7 cell lysate, fluorescence, higher = more signal;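 further: z-score combines 667nm fluorescence intensity with signal-to-noise per printed compound spot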
[6] = probe aLAP1 signal on lysate-treated microarray – cell lysate, small-molecule microarray, COS7 lysate, primary screen (AID 1124); details: probe aLAP1, fluorescence, higher = more signal;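 further: lysate comes from COS7 cells expressing LAP1 and is applied at 0.3 µg/mL; score merges spot fluorescence near 667 nm with signal-to-noise over triplicate slides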
Sam68 (KHDRBS1) = assay: compounds binding KHDRBS1 protein – biochemical, small-molecule microarray, 635 nm fluorescence, primary screen (AID 1125); details: higher = more signal;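 further: score merges 667 nm channel intensity with signal to noise over triplicate slides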
[7] = test system: Chordin-like protein 2 (CHRDL2); assay: compounds binding chordin-like 2 – biochemical, small-molecule microarray, 635 nm fluorescence, primary screen (AID 1126); details: fluorescence 635 nm, higher = more signal;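 further: printed compound slides probed with Chrdl2 protein at 4 µg/mL for 1 h at 4 C; score merges 667 nm emission intensity with signal to noise over three replicate slides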
[8] = target: Concanavalin-A (Canavalia ensiformis) (UniProt P02866); assay: compounds binding concanavalin A lectin – biochemical, small-molecule microarray, Alexa647 label, 635 nm, artefact control for SMM control protein annotation, primary screen (AID 1127); details: ConA-A647 binding fluorescence, higher = more signal;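 further: z combines 667 nm emission intensity with signal-to-noise across three replicate slides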
[9] = compounds binding Alexa647 anti-His antibody – biochemical, small-molecule microarray, 635 nm fluorescence, artefact control for SMM control protein annotation, primary screen (AID 1128); details: higher = more signal;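 further: score merges feature fluorescence with signal-to-noise for each printed compound spot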
[10] = test system: Human papillomavirus type 1a E7 protein (residues 1-88); assay: HPV1a E7 small-molecule binders, primary screen, biochemical, small-molecule microarray, residues 1-88, 635 nm (AID 1129); details: small-molecule microarray binding, fluorescence 635 nm; higher = more signal
[11] = target: Focal adhesion kinase 1 (Homo sapiens) (UniProt Q05397); assay: PTK2 protein binding on printed compound slides – biochemical, small-molecule microarray, 635/667 nm fluorescence, BSA, DTT, primary screen (AID 1130); details: 635 nm fluorescence, higher = more signal;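 further: composite of spot emission at 667 nm and signal to noise over triplicate slides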
[12] = test system: Fibrinogen (Alexa647-labelled); assay: Alexa647-fibrinogen binding to printed small molecules – biochemical, small-molecule microarray, 635/667 nm fluorescence, artefact control for SMM control-protein annotation, profiling panel (AID 1131); details: fibrinogen-A647 binding fluorescence, higher = more signal;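 further: z-score merges 667 nm fluorescence with per-spot signal-to-noise over triplicate slides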
[13] = target: Follistatin (Homo sapiens) (UniProt P19883); assay: FST protein binding to printed compounds – biochemical, small-molecule microarray, 635/667 nm fluorescence, primary screen (AID 1132); details: 635 nm fluorescence, higher = more signal
[14] = target: Fibroblast growth factor 2 (Homo sapiens) (UniProt P09038); assay: basic fibroblast growth factor binding to printed compounds – biochemical, small-molecule microarray, 635/667 nm fluorescence, primary screen (AID 1133); details: FGF2, fluorescence 635/667, higher = more signal
[15] = JC-1 mitochondrial potential readout, lung cancer cells – cell-based, A549, JC-1 fluorescence, basal, 24 h, 100 nL, profiling panel (AID 1138); details: higher = more signal;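 further: A549 lung adenocarcinoma cells under basal conditions with no added stimulus; test concentration not given here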
Lefty1 = Lefty1 protein binding to printed compounds – biochemical, small-molecule microarray, 635/667 nm fluorescence, primary screen (AID 1139); details: fluorescence 635/667, higher = more signal
[16] = test system: wheat germ agglutinin (Triticum aestivum), Alexa647-labelled; assay: Alexa647-WGA lectin binding to printed small molecules – biochemical, small-molecule microarray, 635/667 nm fluorescence, artefact control for SMM control-protein annotation, profiling panel (AID 1140); details: WGA-A647 binding, 635 nm fluorescence, higher = more signal;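 further: score merges 667 nm feature emission with signal to noise over triplicate slides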
[17] = target: Luciferin 4-monooxygenase (Photinus pyralis) (UniProt P08659); assay: inhibition of purified Photinus pyralis luciferase – biochemical, luminescence, purified enzyme, 2006 set, primary screen (AID 1141); details: purified firefly luciferase, SteadyGlo luminescence, 30 min; higher = more signal, called active from +8 up or from −8 down;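 further: cell-free assay with purified firefly luciferase at 100 ng per well in PBS; test concentration not given here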
Chain of Luciferin 4-monooxygenase (Photinus pyralis) (P08659 whole entry, looked up): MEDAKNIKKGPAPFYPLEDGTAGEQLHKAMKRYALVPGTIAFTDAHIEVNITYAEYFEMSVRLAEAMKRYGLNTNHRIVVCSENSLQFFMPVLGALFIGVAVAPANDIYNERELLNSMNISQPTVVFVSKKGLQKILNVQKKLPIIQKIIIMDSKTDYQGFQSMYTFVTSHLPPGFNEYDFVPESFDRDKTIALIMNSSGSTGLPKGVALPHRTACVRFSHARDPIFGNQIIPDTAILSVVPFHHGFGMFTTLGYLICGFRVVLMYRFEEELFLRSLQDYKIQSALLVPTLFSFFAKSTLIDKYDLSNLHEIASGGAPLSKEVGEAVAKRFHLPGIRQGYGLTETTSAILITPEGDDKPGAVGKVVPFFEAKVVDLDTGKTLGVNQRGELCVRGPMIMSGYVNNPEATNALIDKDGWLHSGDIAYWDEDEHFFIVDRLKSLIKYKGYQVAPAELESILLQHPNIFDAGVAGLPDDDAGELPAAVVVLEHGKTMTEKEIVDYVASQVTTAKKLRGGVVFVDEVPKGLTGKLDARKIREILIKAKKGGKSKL

Chain of Fibroblast growth factor 2 (Homo sapiens) (P09038 whole entry, looked up): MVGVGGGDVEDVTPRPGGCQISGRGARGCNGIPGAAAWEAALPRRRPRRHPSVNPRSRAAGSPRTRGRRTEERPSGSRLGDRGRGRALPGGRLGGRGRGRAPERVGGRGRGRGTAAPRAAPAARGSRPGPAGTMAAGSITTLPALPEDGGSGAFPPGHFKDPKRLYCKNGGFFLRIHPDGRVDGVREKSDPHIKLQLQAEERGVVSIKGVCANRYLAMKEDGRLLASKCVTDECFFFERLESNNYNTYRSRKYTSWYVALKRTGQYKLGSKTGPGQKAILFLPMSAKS
Chain of Focal adhesion kinase 1 (Homo sapiens) (Q05397 whole entry, looked up): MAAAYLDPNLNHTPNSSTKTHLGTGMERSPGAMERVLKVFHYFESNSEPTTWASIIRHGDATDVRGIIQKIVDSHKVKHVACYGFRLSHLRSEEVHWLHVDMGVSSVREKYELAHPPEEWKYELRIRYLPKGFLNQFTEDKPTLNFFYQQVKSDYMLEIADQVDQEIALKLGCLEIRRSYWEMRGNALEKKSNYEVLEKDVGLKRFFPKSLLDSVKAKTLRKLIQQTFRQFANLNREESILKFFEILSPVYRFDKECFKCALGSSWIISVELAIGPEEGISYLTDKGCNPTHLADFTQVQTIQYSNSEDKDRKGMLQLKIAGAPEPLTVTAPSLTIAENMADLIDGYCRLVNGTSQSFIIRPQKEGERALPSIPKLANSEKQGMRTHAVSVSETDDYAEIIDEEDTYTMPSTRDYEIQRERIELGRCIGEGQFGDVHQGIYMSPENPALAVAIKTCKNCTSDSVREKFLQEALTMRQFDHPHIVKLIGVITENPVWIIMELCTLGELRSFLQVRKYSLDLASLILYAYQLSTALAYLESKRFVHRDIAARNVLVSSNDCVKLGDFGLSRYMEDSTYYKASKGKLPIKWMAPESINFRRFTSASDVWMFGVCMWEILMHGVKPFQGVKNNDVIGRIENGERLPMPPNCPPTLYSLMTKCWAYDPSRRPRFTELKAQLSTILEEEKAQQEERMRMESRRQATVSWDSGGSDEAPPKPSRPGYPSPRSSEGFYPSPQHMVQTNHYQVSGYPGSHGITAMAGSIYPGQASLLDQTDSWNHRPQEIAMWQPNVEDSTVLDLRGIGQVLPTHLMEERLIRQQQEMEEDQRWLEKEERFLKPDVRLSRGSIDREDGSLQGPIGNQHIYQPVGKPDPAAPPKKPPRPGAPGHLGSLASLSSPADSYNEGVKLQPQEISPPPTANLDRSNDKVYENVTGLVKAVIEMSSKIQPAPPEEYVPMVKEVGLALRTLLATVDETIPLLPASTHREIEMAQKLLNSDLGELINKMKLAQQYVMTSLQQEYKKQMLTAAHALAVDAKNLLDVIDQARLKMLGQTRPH
Chain of Albumin (Bos taurus) (P02769 whole entry, looked up): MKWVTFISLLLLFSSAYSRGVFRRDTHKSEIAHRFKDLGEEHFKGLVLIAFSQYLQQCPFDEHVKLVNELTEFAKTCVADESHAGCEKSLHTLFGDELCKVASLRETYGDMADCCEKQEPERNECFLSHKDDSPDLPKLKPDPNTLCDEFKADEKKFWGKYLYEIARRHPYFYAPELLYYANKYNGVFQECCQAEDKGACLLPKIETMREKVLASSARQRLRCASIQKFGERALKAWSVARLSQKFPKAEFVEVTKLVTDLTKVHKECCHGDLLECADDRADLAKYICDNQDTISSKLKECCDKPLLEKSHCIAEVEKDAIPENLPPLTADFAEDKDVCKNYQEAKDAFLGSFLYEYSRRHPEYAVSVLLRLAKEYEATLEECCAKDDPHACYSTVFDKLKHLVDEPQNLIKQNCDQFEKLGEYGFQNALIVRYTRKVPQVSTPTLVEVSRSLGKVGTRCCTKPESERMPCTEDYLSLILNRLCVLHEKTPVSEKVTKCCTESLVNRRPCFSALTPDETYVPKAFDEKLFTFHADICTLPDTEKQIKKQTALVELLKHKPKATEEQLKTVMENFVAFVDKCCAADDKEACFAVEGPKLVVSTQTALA
Chain of Concanavalin-A (Canavalia ensiformis) (P02866 whole entry, looked up): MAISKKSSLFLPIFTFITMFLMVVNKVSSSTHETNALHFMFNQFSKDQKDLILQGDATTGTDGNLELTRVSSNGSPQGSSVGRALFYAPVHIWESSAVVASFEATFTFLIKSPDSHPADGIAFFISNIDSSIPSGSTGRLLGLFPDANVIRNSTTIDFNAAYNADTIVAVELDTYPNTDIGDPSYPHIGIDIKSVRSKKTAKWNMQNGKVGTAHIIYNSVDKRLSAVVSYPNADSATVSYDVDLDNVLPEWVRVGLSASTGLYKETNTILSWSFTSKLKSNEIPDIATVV
Chain of Follistatin (Homo sapiens) (P19883 whole entry, looked up): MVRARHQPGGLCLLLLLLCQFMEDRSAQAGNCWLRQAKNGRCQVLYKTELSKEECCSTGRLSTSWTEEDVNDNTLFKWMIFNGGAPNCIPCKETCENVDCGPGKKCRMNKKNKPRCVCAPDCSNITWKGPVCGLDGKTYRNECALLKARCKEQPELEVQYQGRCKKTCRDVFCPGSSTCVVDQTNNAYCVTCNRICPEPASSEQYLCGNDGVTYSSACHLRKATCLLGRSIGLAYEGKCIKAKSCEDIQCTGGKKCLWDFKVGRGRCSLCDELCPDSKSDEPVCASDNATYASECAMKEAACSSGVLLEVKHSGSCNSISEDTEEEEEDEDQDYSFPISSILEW

SMILES | composite z-score (Albumin (Bos taurus)) | composite Z-score [1] | composite z-score [2] | composite z-score [3] | composite z-score [4] | composite z-score [5] | composite z-score [6] | composite z-score (Sam68 (KHDRBS1)) | composite z-score [7] | composite z-score [8] | composite z-score [9] | composite z-score [10] | composite z-score [11] | composite z-score [12] | composite z-score [13] | composite z-score [14] | z-score [15] | composite z-score (Lefty1) | composite z-score [16] | z-score [17]
COCCCNC(=O)[C@@]1(Sc2ccc(C)cc2)CC(=O)N(Cc2ccccc2C(F)(F)F)[C@@H]1c1ccc(CO)cc1I | 0.474 | -1.08 (inactive) | -0.402 | -0.121 | 0.175 | 1.08 | 0.295 | 0.188 | -1.51 | -0.89 | -1.39 | -2.04 | -0.905 | -1.75 | -1.59 | -1.5 | -0.288 | -1.78 | -1.47 | 0.166 (inactive)
CN1C(=O)C2C(C1=O)C1C=C(CCCO)C2C(C2CC2)N1Cc1cccc(OC(F)(F)F)c1 (stereo not given) | 1.04 | 0.35 (inactive) | 0.0934 | -0.023 | 0.911 | 2.55 | 0.956 | 1.3 | -0.535 | 0.983 | 1.37 | 0.925 | 1.35 | 0.0349 | -0.0603 | -0.862 | -0.198 | 0.0613 | 1.04 | -0.478 (inactive)
C=C(COC)C(=O)CC[C@@H](OC(=O)c1ccccc1-c1ccccc1C(=O)O)c1ccc(OCCO)cc1 | -0.238 | 0.081 (inactive) | -0.0491 | -0.154 | 0.784 | 0.113 | 0.238 | 0.576 | 0.319 | -0.0355 | -0.0978 | -0.0905 | -0.0142 | -1.48 | 1.45 | 1.42 | 0.0645 | 1.48 | 0.595 | -3.04 (inactive)
COCCOC(=O)N1C(=O)[C@@]2(c3cc(C#CCCO)ccc31)[C@H](C(N)=O)[C@H]1C(=O)O[C@H](c3ccccc3)[C@H](c3ccccc3)N1[C@@H]2c1ccccc1OCCO | 0.69 | 0.689 (inactive) | 0.0727 | -0.14 | 0.552 | 1.54 | 0.45 | 1.3 | -0.0675 | 1.14 | 3.07 | 1.21 | 0.425 | 0.897 | 1.19 | 0.516 | -0.256 | 0.673 | 0.713 | -0.683 (inactive)
COCCOC(=O)N1C(=O)[C@@]2(c3cc(C#CCC(C(=O)OC)C(=O)OC)ccc31)[C@H](C(N)=O)[C@H]1C(=O)O[C@H](c3ccccc3)[C@H](c3ccccc3)N1[C@@H]2c1ccc(O)cc1 | 0.751 | -0.642 (inactive) | 0.104 | -0.0282 | 0.407 | 1.97 | 0.134 | 1.3 | 0.778 | 0.951 | 2.22 | 1.23 | 0.601 | 0.92 | 1.33 | 0.468 | -2.31 | 1 | 1.06 | -0.878 (inactive)
C=C(COC)/C(=C/C[C@@H](OC(C)=O)c1ccccc1OCCO)c1cnc2ccccc2c1 | -0.209 | 0.72 (inactive) | 0.199 | -0.084 | 0.776 | 1.09 | 0.542 | 1.17 | 0.765 | 0.995 | 0.782 | 1.06 | 0.423 | 0.0866 | 1.43 | 1.12 | -0.159 | 1.54 | 1.2 | -1.47 (inactive)
CC(=O)NCCCC[C@@H]1NC(=O)[C@H]2C[C@@H](C(=O)NCCCCCCNC(=O)CS)[C@@H](c3cccc(OCCO)c3)N2C1=O | -0.637 | 0.381 (inactive) | -0.0647 | -0.108 | 0.592 | 1.84 | 0.537 | 1.28 | 0.487 | 0.447 | 3.57 | 0.937 | 0.612 | -0.256 | 1.36 | 1.63 | -0.0905 | 0.0938 | 0.184 | -0.399 (inactive)
COC(=O)[C@@]1(Cc2ccccc2)[C@H]2c3cc(C(=O)N(C)C)n(CCO)c3C[C@H]2CN1C(=O)c1ccccc1 | 1.04 | 0.335 (inactive) | 0.0259 | 0.19 | 0.958 | 3.13 | 0.877 | 1.24 | -1.44 | 1.2 | 1.86 | 1.16 | 1.89 | 1.02 | -0.535 | -0.541 | 0.628 | -0.986 | 1.41 | 2.11 (inactive)
COC(=O)[C@]1(Cc2ccccc2)N=C(c2ccc(OCCCO)cc2)O[C@@H]1c1ccccc1CN=[N+]=[N-] | -0.847 | 0.384 (inactive) | 0.0259 | -0.0017 | 0.403 | 1.98 | -0.0103 | 0.745 | 0.214 | 0.656 | 1.12 | 1.16 | 0.687 | 0.415 | 1.44 | 0.702 | -1.74 | 0.0393 | 0.418 | -1.44 (inactive)
COc1cc(C(O)C2C=CC3C(=O)N(c4ccccc4)C(=O)C3N2Nc2ccccc2)cc(OC)c1OC (stereo not given) | 0.993 | 0.328 (inactive) | 0.416 | -0.0742 | 0.573 | 2.89 | 0.496 | 1.31 | -0.872 | 1.15 | 1.04 | 1.21 | 0.655 | 1 | 1.14 | -0.085 | -0.193 | -0.383 | 1.24 | -0.171 (inactive)
O=C1O[C@H](c2ccccc2)[C@H](c2ccccc2)N2[C@H]1[C@@H](C(=O)N1CCN(c3ncccn3)CC1)[C@]1(C(=O)Nc3ccc(C#CCCO)cc31)[C@H]2c1ccc(O)cc1 | 0.627 | -0.777 (inactive) | 0.171 | -0.11 | 0.413 | 1.88 | 0.608 | 0.574 | 0.0231 | 1.01 | 0.144 | 0.762 | 1.38 | 0.888 | 0.809 | 0.115 | -0.683 | 0.186 | 0.766 | -0.538 (inactive)
